{"source": "paper PMC4552634", "about": "“A New Set of Chemical Starting Points with Plasmodium falciparum Transmission-Blocking Potential for Antimalarial Drug Discovery” (PLoS ONE, 2015)", "note": "Among all 13,000 compounds or so, about 3,200 (25%) showed an effect of 50% or more. The list shows a part of the results.", "data": [{"system": "P. falciparum stage V gametocytes", "design": "BacTiter-Glo ATP luminescence viability of purified stage V gametocytes in 384-well plates, per cent inhibition versus DMSO", "details": "48 h, 5 µM; inhibitor", "units": {"% Inhibition": "%"}, "values": [{"smiles": "O=C(Nc1ccc(CC(=O)N2CCc3cc(Cl)c(N4CCN(C/C=C/c5ccccc5)CC4)cc32)cc1)Nc1cccc([N+](=O)[O-])c1", "note": "[TCMDC-139475]", "% Inhibition": 6.892}, {"smiles": "CCC1(CC)CN(c2ccccc2)c2ccc(O)cc2S(=O)(=O)C1CC(C)C", "note": "(stereo not drawn) [TCMDC-137217]", "% Inhibition": -89.07}, {"smiles": "COc1c(OC)c(OC)c2ccccc2c1CNCCCCCCNCc1c(OC)c(OC)c(OC)c2ccccc12", "note": "[TCMDC-137827]", "% Inhibition": 106}, {"smiles": "CCN(CCNS(C)(=O)=O)c1ccc(N)c(C)c1", "note": "[TCMDC-125836]", "% Inhibition": 123.9}, {"smiles": "Cc1cc(CN2CCC(Nc3ncc(-c4ccsc4)c4nc(C(F)(F)F)ccc34)CC2)no1", "note": "[TCMDC-125306]", "% Inhibition": 66.69}, {"smiles": "O=C(Nc1ccccc1Oc1ccccc1)NC1CCN(c2ccnc3cc(Cl)ccc23)C1", "note": "(centres unmarked) [TCMDC-133401]", "% Inhibition": -4.379}, {"smiles": "O=C(/C=C/c1ccc(Cl)cc1)NCCCCCN1CCCC(C(=O)Nc2cccc(Cl)c2)C1", "note": "(centres unmarked) [TCMDC-136121]", "% Inhibition": 90.21}, {"smiles": "COc1ccc(-c2cnc3ccc(NCc4ccc(S(N)(=O)=O)cc4)nn23)cn1", "note": "[TCMDC-136688]", "% Inhibition": 73.26}, {"smiles": "O=C(Nc1ccc(Cn2ncc(N3CCCNCC3)c(Cl)c2=O)cc1)Nc1cc(F)cc(C(F)(F)F)c1", "note": "[TCMDC-133317]", "% Inhibition": -20.94}, {"smiles": "CC1(C)N=C(N)N=C(N)N1OCCCCOc1ccccc1", "note": "[TCMDC-131658]", "% Inhibition": 4.25}, {"smiles": "CCOC(=O)C1=C(C)NC2=C(C(=O)C(C(=O)OC)C(C)C2)C1c1cc(Br)c(OCC)c(OC)c1", "note": "(centres unmarked) [TCMDC-125139]", "% Inhibition": 94.17}, {"smiles": "Cc1cc(C2CCN(CCCCNC(=O)c3ccc(NC(=O)c4ccc(Cl)cc4)cc3)CC2)c(C)cc1OCc1ccccn1", "note": "[TCMDC-138306]", "% Inhibition": 24.78}, {"smiles": "CCNc1cc(C(=O)N[C@@H](Cc2ccccc2)[C@H](O)CNC(CC)c2cccc(Cl)c2)cc(N2CCCC2=O)c1", "note": "(stereo partly drawn) [TCMDC-135264]", "% Inhibition": 64.68}, {"smiles": "O=C(O)C(F)(F)F.c1ccc(-c2ccc(CNCc3ccc(-c4cccc(-c5nc6ccccc6[nH]5)c4)cc3)s2)nc1", "note": "[TCMDC-132571]", "% Inhibition": 17.42}, {"smiles": "CCCC(=O)Nc1ccc(OCCCN(Cc2cccc(C(F)(F)F)c2)c2ccc(C#N)c(C(F)(F)F)c2)cc1", "note": "[TCMDC-135666]", "% Inhibition": 6.029}, {"smiles": "O=C(NCCN1CCOCC1)c1ccc(N2CCC(Oc3ccc4ccccc4c3)CC2)nc1", "note": "[TCMDC-134400]", "% Inhibition": 19.81}, {"smiles": "COc1cc2nc(N3CC(C)N(C(=O)Cc4ccc(-c5ccccc5)cc4)C(C)C3)nc(N)c2cc1OC", "note": "(centres unmarked) [TCMDC-138153]", "% Inhibition": 71.85}, {"smiles": "CN(C)CCNCc1cccc(-c2ccc3c(Nc4ccc(F)cc4Cl)ccnc3c2)c1", "note": "[TCMDC-138412]", "% Inhibition": 66.82}, {"smiles": "O=C(Nc1ccc(Cl)cc1)c1ccc(CN2CCCN(Cc3ccccc3)CC2)cc1", "note": "[TCMDC-136401]", "% Inhibition": -26.98}, {"smiles": "COc1cc(-c2nc3c4ccccc4c4ccccc4c3[nH]2)cc(OC)c1OC", "note": "[TCMDC-123980]", "% Inhibition": 2.227}]}]}
